Laboratory results reported in PubChem BioAssay AID1851 (National Center for Advancing Translational Sciences (NCATS), 2009).
Among all 16,000 compounds or so, about 2,600 (16%) were called active. Not shown: some 20% with an inconclusive outcome. A selection follows. A number with no mark means an inactive call. Calls come from the whole dose curve; as a rule, active = well fitted curve in the direction sought with a large enough effect; inconclusive = small, poorly fitted or top-dose-only effect, or effect the other way; inactive = no such curve, though single readings can be large or run the other way.

Each compound was assayed against Cytochrome P450 2D6 (Homo sapiens) (UniProt P10635) (assay: Cytochrome panel assay with activity outcomes). Conditions: recombinant CYP, pro-luciferin dealkylation, luminescence, p450-cyp2d6; series mostly up to 57.1 µM; activity, negative = inhibition: at the top concentration.
Sequence of Cytochrome P450 2D6 (Homo sapiens) (P10635 whole entry, looked up): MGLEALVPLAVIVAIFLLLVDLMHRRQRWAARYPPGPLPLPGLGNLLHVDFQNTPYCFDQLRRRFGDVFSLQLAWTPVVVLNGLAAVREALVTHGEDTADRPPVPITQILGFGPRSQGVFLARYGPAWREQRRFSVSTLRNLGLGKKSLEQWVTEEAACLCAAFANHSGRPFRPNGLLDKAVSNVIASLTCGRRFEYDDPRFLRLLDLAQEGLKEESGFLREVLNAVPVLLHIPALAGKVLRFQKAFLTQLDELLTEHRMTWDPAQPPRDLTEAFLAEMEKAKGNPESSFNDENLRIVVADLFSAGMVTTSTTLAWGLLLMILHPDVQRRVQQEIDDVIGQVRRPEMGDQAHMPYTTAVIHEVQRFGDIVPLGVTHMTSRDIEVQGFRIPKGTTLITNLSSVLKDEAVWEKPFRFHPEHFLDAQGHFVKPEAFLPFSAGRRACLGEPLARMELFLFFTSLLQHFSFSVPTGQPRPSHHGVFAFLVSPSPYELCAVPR
% is set by controls: 0 for no effect and ±100 for the full control effect.

Structure (SMILES) | activity, negative = inhibition | AC50
CNC(=S)Nc1ccc2nc(C)c(C)nc2c1 | -6.39% | 
O=c1cnc2cnc(Oc3ccccc3)nc2n1C1CC1 | -9.03% | 
CSc1nnc2c(n1)OC(C)N(C(=O)c1ccccc1)c1ccccc1-2 (stereo not given) | -6.63% | 
CNc1ncnc2c1ncn2[C@H]1C[C@@H](OP(=O)(O)O)[C@H](COP(=O)(O)O)O1 | 2.01% | 
Cc1ccc(OCCOCCn2ccnc2)c(Br)c1 |  | 1 µM (active)
Cc1cc(C)c(S(=O)(=O)n2ccc(-c3ccc(OCCN(C)c4ccccn4)cc3)n2)c(C)c1 | 18.4% | 
O=C(Nc1ccc(-c2cc3ccccc3oc2=O)c(Cl)c1)c1cccnc1 | 7.04% | 
Brc1ccc2ncnc(Nc3cccc4ccccc34)c2c1 |  | 14.1 µM (active)
O=c1c(-c2ccc(F)c(F)c2)nc2cncnc2n1C1CC1 | -0.558% | 
CSC1=N/C(=C\c2ccc3c(c2)OCO3)C(=O)S1 | -11.1% | 
NC(=O)c1nnn(Cc2cc(Cl)c(C(=O)c3ccc(Cl)cc3)c(Cl)c2)c1N | -20.8% [at 11.4 µM] | 
CCC(=O)c1ccc2c(c1)N(CCCN(C)C)c1ccccc1S2 |  | 2 µM (active)
Cc1cccc(Nc2ccccc2C(=O)OCC(=O)N(C)C2CCS(=O)(=O)C2)c1C (stereo not given) | -27.8% | 
O=C(Nc1nnc(CCS(=O)(=O)c2ccc(Br)cc2)s1)c1ccc([N+](=O)[O-])cc1 | -1.29% | 
c1cncc(CNc2ncncc2-c2cccnc2)c1 | -11.4% | 
c1nc(N2CCNCC2)c2cc(-c3ccc4c(c3)OCO4)ccc2n1 |  | 2.51 µM (active)
CN1CCN(c2ncc3nc(-c4cc(F)cc(F)c4)c(=O)n(Cc4cccs4)c3n2)CC1 | -0.882% | 
c1ccc2c(CSCc3cccc4ccccc34)cccc2c1 | 9.11% [at 11.4 µM] | 
CN(C)c1ncc2nc(-c3ccc(Cl)cc3)c(=O)n(C)c2n1 | -2.59% | 
CC/C(O)=C(\C#N)c1nnc2n1CCCCC2 | -19.9% | 
CCOc1ccc(NC(=O)C(=O)NCC2CCCN2CC)cc1 (stereo not given) | -7.58% | 
Cc1ccc(-c2cc(-c3nnc(SCC(=O)NC(C)C(C)C)n3N)c3ccccc3n2)cc1 (stereo not given) | -4.49% | 
CCN1CCN(c2nc(C)c3c(n2)CCCC3=O)CC1 | -16.4% | 
CCOc1cc(NC(=S)Nc2cccc(C)c2)c(OCC)cc1NC(=O)CC(C)C | -15.7% | 
Cc1cc(C(=O)O)c(=O)[nH]c1C | 15.7% | 
COC(=O)Nc1ccc2[nH]cc(CCNC(C)=O)c2c1 | -11.2% | 
CN(Cc1ccco1)c1ccnc(-c2cccc(NS(C)(=O)=O)c2)n1 |  | 20 µM (active)
O=C(NNC(=O)c1cc2cc3ccccc3nc2s1)c1cccc(C(F)(F)F)c1 | 5.7% | 
O=C(NCc1ccccc1)C(c1ccc(F)cc1)N(Cc1ccco1)C(=O)c1ccccn1 (stereo not given) | -23.4% | 
COc1ccc(NC(=O)C2(c3ccc(NC(=O)c4ccc(C)cc4)cc3)CCCC2)cc1 | -1.99% | 
